This note sets out measurements from PubChem BioAssay (NCI).

The panel holds about 83,000 compounds, 20% with a hit somewhere; the sample as a whole holds those more often.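 Treatment: one concentration, 48 hours, 96-well format. Scoring: percent growth, with anything below 10 considered active.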 Activity calls are given as the source filed them.

For this assay, the system named is MDA-MB-435 melanoma. Description: NCI-60 one-dose screen, 48 h (100 = growth as untreated, 0 = no growth, -100 = all killed). To be noted: 10 µM unless noted.
With `O=C(COc1ccc(/C=C2\SC(=O)NC2=O)cc1)Nc1ccc(C(=O)/C=C/c2cc3ccccc3nc2Cl)cc1`, the growth is 13.6% (inactive).

As to `CC(C)Sc1nc(NC2CC2)c(C#N)c(-c2ccccc2)n1`, the growth is 88.1% (inactive). As to `O=C(COc1cccc2cccnc12)Nc1ccc(C(=O)/C=C/c2ccc(Cl)cc2)cc1`, the growth is 92.6% (inactive).

Take `Oc1ccc(CSc2nnc(-c3ccc(Br)cc3)n2-c2ccccc2)c2cccnc12`: the growth is 19.5% (inactive). Then `COc1ccccc1N1CCN(C2=NN=C(c3cccc(Cl)c3)c3ccccc3C2)CC1`, with -3.46% (active); and `O=C1/C(=C/c2ccc([N+](=O)[O-])cc2)SC(=Nc2ccccc2)N1Nc1ccccc1`, with 71.1% (inactive); and `COc1ccc([C@H]2c3[nH]c4ccccc4c3C[C@@H]3C(=O)N(C4CCN(Cc5ccccc5)CC4)CC(=O)N23)c(OC)c1`, with 83.3% (inactive). Then `CC1OC(O[C@@H]2[C@H](O)C(CO)OC(O[C@H]3COC(O[C@H]4CC[C@]5(C)[C@H]6CC[C@]78OC[C@@]9(CCC(C)(C)C[C@H]97)[C@H](O)C[C@@]8(C)[C@]6(C)CC[C@H]5C4(C)C)[C@@H](OC4OC(CO)[C@@H](O)[C@@H](O)[C@@H]4O)[C@@H]3O)[C@H]2OC2OC[C@@H](O)[C@@H](O)[C@@H]2O)[C@@H](O)[C@@H](O)[C@H]1O` (some centres not stated), with -82.8% (active); and `N#Cc1c(-c2cccs2)cc(-c2cnccn2)nc1SCC(=O)NNC(=S)Nc1ccc(F)cc1`, with 101% (inactive); and `O=C1NC(=O)c2c1c1c3ccccc3ccc1c1[nH]c3ccccc3c21`, with 9.08% (active). Then `COc1ccc(-c2ccc3c4c(cccc24)C(=O)N(N2C(=O)c4cccc5cccc(c45)C2=O)C3=O)cc1`, with 98.8% (inactive). For the molecule `NS(=O)(=O)c1ccc(Nc2nc(N/N=C/c3ccc(C(F)(F)F)cc3)nc(Nc3ccccc3)n2)cc1`, the growth was 19.9% (inactive). Then `COc1cc(CNC(=O)/C=C/c2ccccc2)ccc1OCC(=O)NO`, with 102% (inactive); and `NS(=O)(=O)c1ccc(Nc2nc(N/N=C/c3ccc(F)cc3)nc(Nc3ccccc3)n2)cc1`, with 53.5% (inactive); and `C=C1C(=O)O[C@@H]2C[C@@H](C)[C@H](OC)CC(=O)[C@](C)(OC(C)=O)C[C@H](OC(=O)/C(C)=C\C)[C@@H]12`, with 82.8% (inactive).

For `O=C(c1ccc(O)cc1)[C@@H]1[C@@H]2CCCN2[C@@]2(C(=O)N(C(=O)c3ccc(F)cc3)c3ccccc32)[C@H]1c1ccc(F)cc1`, the growth was 88.1% (inactive). As for `Cc1ccc(-n2cc(/C=C/C(=O)c3ccc(S(C)(=O)=O)cc3)c(-c3ccc(S(C)(=O)=O)cc3)n2)cc1`, the growth was 31.4% (inactive). Then `Cc1ccc(Cc2cnc(NC(=O)/C(C#N)=C/c3ccc(-c4ccc(Cl)cc4)o3)s2)cc1`, with 94.4% (inactive); and `C=C(C)C(=O)O[C@H]1C[C@@]2(C)OC(=CC2=O)/C(C)=C\[C@H]2OC(=O)C(=C)[C@H]12`, with -57.4% (active); and `CCN(CC)CCN1C(=O)c2c(c3c4cc(Br)ccc4[nH]c3c3ccc4ccccc4c23)C1=O`, with -94.7% (active). `Oc1ccc(CSc2nnc(-c3ccc(Oc4ccccc4)cc3)o2)c2cccnc12`: the growth is 29.9% (inactive).

On to `O=C1c2c(c3c4cccnc4[nH]c3c3ccc4ccccc4c23)C(=O)N1CCN1CCOCC1`, for which the growth is 67.7% (inactive). Then `O=c1[nH]c(CCl)nc2c1cnn2-c1ccccc1`, with 104% (inactive); and `C=C1C(=O)O[C@@H]2/C=C(/C)C3=CC(=O)[C@@](C)(C[C@H](OC(=O)/C(C)=C\C)[C@@H]12)O3`, with -59% (active); and `O=C1CC2(CCOCC2)Oc2ncccc21`, with 81.2% (inactive). Take `O=C(Nc1ccc(F)cc1)c1cc(-c2ccc(F)cc2F)ccc1O`: the growth is 5.11% (active).

Regarding `COc1ccc(/C=N\NC(=O)c2ccc3nc(-c4ccc(Br)cc4)[nH]c3c2)cc1`, the growth is 35.5% (inactive). Then `O=C(O)c1ccc(-n2cc(CNc3ccc(Cl)cc3)c(-c3ccc(F)cc3)n2)cc1`, with 98.1% (inactive); and `COc1cc(/C=N/n2cnc3oc(-c4ccccc4)cc3c2=N)cc(CN2CCCC2)c1O`, with 96.6% (inactive).

For `CCOC(=O)c1c(NCC(=O)Nc2cccc(Cl)c2)sc2c1CCCC2`, the growth was -2.01% (active). `Cc1ccc(-c2csc(N/N=C/c3nc4ccccc4n3C3CC3)n2)cc1`: the growth is 92.4% (inactive).

`C#C[C@]1(O)CC[C@H]2[C@@H]3CC=C4c5sc(Nc6cccc(C)n6)nc5CC[C@]4(C)[C@H]3CC[C@@]21C`: the growth is -41.5% (active).
